From PubChem
HCMV antiviral = inhibitors of human cytomegalovirus | HFF cells, HCMV-luciferase reporter, 72 h; active compounds read low | activity change, negative = inhibition, % at 57.5 µM | 4.5% of 410,000 active; in the data active means activity change below about -60%; inconclusive means no clear call, values can overlap the other calls; inactive means above about -39%; further: on the % scale 0 is the no-effect control and ±100 the full control effect
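Cell-based, HFFs, 1000 cells/well, 16 h 37C; cpds in DMSO + HCMV-luc, MOI 1 PFU/cell; 72 h 37C; OneGlo luminescence after 5 min RT; norm. to buffer vs Salinomycin 10uM.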
HCV inhibitor = HCV inhibition. Huh7.5.1 HCVcc-Cre infection, luciferase reporter, 44 h. Potency, µM (doses to about 41.8 µM), inactives show top-dose activity change, negative = inhibition, actives largely listed as inhibitors. 3.4% of 340,000 active. AID 651820; further: potency means the concentration at half of the fitted maximal effect; on the % scale 0 is the no-effect control and ±100 the full control effect
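1,000 cells/well; 4 h culture; + compound; + HCVcc-Cre (~0.5 moi); 44 h; luciferase substrate, RT 15 min; read 15 sec.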
Pf growth 96h = P. falciparum growth inhibition at 96 hours. 6.9% of 320,000 active. Potency, µM (titrated, usually from 28.7 µM), without a hit: at the top dose activity change, negative = inhibition, actives largely listed as inhibitors. P. falciparum luciferase reporter growth, 96 h; further: potency means the concentration at half of the fitted maximal effect; on the % scale 0 is the no-effect control and ±100 the full control effect
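Compounds incubated with erythrocytes infected by luciferase-expressing P. falciparum (2% hematocrit, 0.05% parasitemia final) for 96 hours, 37 C in 5% CO2. Growth inhibition scored as decreased luciferase luminescence.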
Pf growth 48h = P. falciparum growth inhibition at 48 hours (one generation); 5.9% of 310,000 active; Potency, µM (top dose mostly 28.7 µM), for inactives: at the top dose activity change, negative = inhibition, most hits filed as inhibitors; AID 504832; P. falciparum luciferase growth in erythrocytes, 48 h; further: potency means the concentration at half of the fitted maximal effect; on the % scale 0 is the no-effect control and ±100 the full control effect
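Luminescence readout; reporter = integrated firefly luciferase in P. falciparum. RBC culture at 2% hematocrit, 0.1% parasitemia final, 37 C/5% CO2; decreased signal taken as growth inhibition.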
Shiga inhibitor = Shiga toxin inhibition; Vero cells, Shiga toxin protein synthesis inhibition reporter; inhibition, % at 38.7 µM; 9.2% of 290,000 active; AID 2315; in the data active means inhibition mostly above about 28%, no sharp cut-off; inactive means mostly below about 43%; further: 0% is about no effect
Cycloheximide cs = affects cycloheximide protein synthesis inhibition readout, counter-screen; cell reporter, cycloheximide protein synthesis inhibition counterscreen; max response, %; 12% of 300,000 active; in the data active means max response mostly above about 13%, no sharp cut-off; inactive means mostly below about 14%; further: read at 38.3 µM for the half of the compounds with a filed dose; 0% is about no effect
* hit, by the source's call; [ ] = remark or other dose. Hits are enriched below; roughly 21% of the tested compounds scored in any of these assays. Unless noted, the call rests on the fitted dose curve; in most records, active means well fitted inhibition curve with a large enough effect; inconclusive means small, poorly fitted or top-dose-only effect, or another doubt; inactive means no such curve, though single readings can be large or run the other way.

How did COc1ccc([N+](=O)[O-])cc1NC(=O)C(C)N1CCCC1 (centres undefined) do in these assays?
HCMV antiviral: -35.9; HCV inhibitor: inconclusive; Pf growth 96h: 36.1%; Pf growth 48h: 33.0%; Shiga inhibitor: 17.1; Cycloheximide cs: 1.3

Results for CN1CCN(S(=O)(=O)c2cccc(C(=O)NC3CCCC3)c2)CC1 ?
HCMV antiviral: 4.2; HCV inhibitor: 2.5%; Pf growth 96h: 0.8%; Pf growth 48h: 19.1%

What do the screens show for `COc1cccc(CN(Cc2cccnc2)S(=O)(=O)c2ccc(-n3cnnn3)c(C)c2)c1OC`?
HCMV antiviral: -5.4; HCV inhibitor: -23.5%; Pf growth 48h: 11.7µM*; Shiga inhibitor: -11.5; Cycloheximide cs: 3.9

Results for COCCNc1oc(/C=C/c2ccc(F)cc2)nc1C#N ?
HCMV antiviral: -21.5

How did O=C(OCc1cc(=O)oc2cc(O)ccc12)c1cc(S(=O)(=O)N2CCOCC2)ccc1F do in these assays?
HCMV antiviral: -14.3; HCV inhibitor: inconclusive; Pf growth 96h: 3.3%; Pf growth 48h: 28.3%

How did Cc1cc(=O)oc2cc3c(cc12)CCCN3 do in these assays?
HCMV antiviral: 101.2; HCV inhibitor: inconclusive; Pf growth 96h: 56.1%; Pf growth 48h: 58.9%; Shiga inhibitor: 26.9; Cycloheximide cs: 18.7*

How did O=C(CN1CCN(Cc2ccc(Cl)cc2)C1=O)NCCCN1CCN(c2ccc(F)cc2)CC1 do in these assays?
HCMV antiviral: -75.4*; HCV inhibitor: 10µM*; Pf growth 96h: inconclusive; Shiga inhibitor: -9.4; Cycloheximide cs: -3.1

What do the screens show for `CC1(C)N=C(N)N=C(N)N1c1ccc(F)cc1F`?
HCMV antiviral: -16.9; HCV inhibitor: 21.3%; Pf growth 96h: 9.28µM*; Pf growth 48h: inconclusive; Shiga inhibitor: 3.0; Cycloheximide cs: -4.3

How did COc1ccc(Cl)cc1NC(=O)C(C)NC(c1ccccc1)c1ccccc1 (centres undefined) do in these assays?
HCMV antiviral: -28.3; HCV inhibitor: inconclusive; Pf growth 96h: 2.94µM*; Pf growth 48h: 13.1µM*; Shiga inhibitor: -24.7; Cycloheximide cs: -1.3

What do the screens show for `CCOC(=O)C1CCN(C(=O)c2ccc(OC3CCN(C(=O)CCOC)CC3)cc2)CC1`?
HCMV antiviral: 79.4; HCV inhibitor: 8.6%; Pf growth 96h: 15.2%; Pf growth 48h: 20.5%; Shiga inhibitor: 2.2; Cycloheximide cs: 6.9

What do the screens show for `CCOc1cc(C(=O)N/N=C(\C)Cc2ccc(OC)cc2)cc(OCC)c1OCC`?
HCMV antiviral: inconclusive; HCV inhibitor: inconclusive; Pf growth 96h: 11.9%; Pf growth 48h: 18.1%; Shiga inhibitor: -18.0; Cycloheximide cs: -3.0

What do the screens show for `Cc1ccc(NC(=O)c2cc3ccccc3o2)cc1S(=O)(=O)N(C)C`?
HCMV antiviral: 11.9; HCV inhibitor: 11.2µM*; Pf growth 48h: 187.6%; Shiga inhibitor: 78.5; Cycloheximide cs: 53.8*

How did Cc1nc(Cl)cc(N/N=C/c2ccc(O)cc2)n1 do in these assays?
HCMV antiviral: -0.9; HCV inhibitor: -6.0%; Pf growth 96h: -20.2%; Pf growth 48h: 11.3%; Shiga inhibitor: 49.2*; Cycloheximide cs: 18.9*

What do the screens show for `Cc1nn(C)c2c1c(-c1ccccc1)cc(=O)n2CC(=O)NC(C)(C)C`?
HCMV antiviral: -2.7

What do the screens show for `Cc1cccc(NC(=O)CSc2nc3ccccc3nc2N2CC(C)OC(C)C2)c1` (centres undefined)?
HCMV antiviral: -11.2; HCV inhibitor: 11.2µM*; Pf growth 96h: 9.28µM*; Pf growth 48h: inconclusive; Shiga inhibitor: 11.1; Cycloheximide cs: 11.4*

Results for CCOCCCNC(=O)C(NC(=O)CNC(C)=O)c1ccc(C)cc1 (centres undefined) ?
HCMV antiviral: 9.5; HCV inhibitor: 2.4%; Pf growth 96h: 9.28µM*; Pf growth 48h: 6.9%; Shiga inhibitor: 104.7; Cycloheximide cs: 3.5

Results for O=S(=O)(NC(=NCc1ccccc1)c1ccccc1)c1ccccc1 ?
HCMV antiviral: inconclusive; HCV inhibitor: 0.3%; Pf growth 96h: -1.2%; Pf growth 48h: -28.2%; Shiga inhibitor: -8.9; Cycloheximide cs: -4.7

How did O=C(CSc1ncnc2nc[nH]c12)Nc1nnc(SCc2ccc(Cl)c(Cl)c2)s1 do in these assays?
HCMV antiviral: -4.0; HCV inhibitor: 17.3%; Pf growth 96h: -5.3%; Pf growth 48h: -8.3%; Shiga inhibitor: 1.4; Cycloheximide cs: 2.8

What do the screens show for `CC1CCN(C(=O)Cn2nnc(-c3cccs3)n2)CC1`?
HCMV antiviral: 49.0; HCV inhibitor: 0.4%; Pf growth 96h: inconclusive; Pf growth 48h: 202.4%; Shiga inhibitor: 68.3*; Cycloheximide cs: 38.9*

What do the screens show for `COc1ccc(S(=O)(=O)NCc2cccnc2)cc1C(=O)Nc1ccccc1`?
HCMV antiviral: -2.2; HCV inhibitor: 5.0%; Pf growth 96h: 10.4µM*; Pf growth 48h: -14.0%; Shiga inhibitor: -6.8; Cycloheximide cs: -2.4

Results for Clc1ccc(-c2nnc(-c3cccnc3)o2)cc1 ?
HCMV antiviral: 82.4; HCV inhibitor: 1.2%; Pf growth 96h: inconclusive; Pf growth 48h: 71.8%; Shiga inhibitor: 55.5*; Cycloheximide cs: 19.6*

How did CCC1CCCCN1CCCNC(=O)CCCOc1cc(=O)n(C)c2ccccc12 (centres undefined) do in these assays?
HCMV antiviral: 68.7; HCV inhibitor: -12.2%; Pf growth 96h: 6.57µM*; Pf growth 48h: -22.4%; Shiga inhibitor: 6.1; Cycloheximide cs: 4.7

How did Cc1occc1C(=O)N/N=C/c1cnn(C)c1C do in these assays?
HCMV antiviral: 77.0; HCV inhibitor: -8.4%; Pf growth 96h: 10.0%; Pf growth 48h: 99.3%; Shiga inhibitor: 62.3*; Cycloheximide cs: 32.7*

What do the screens show for `Cc1ccc(NC(=O)COC(=O)CCc2c[nH]c3ccccc23)c(C)c1`?
HCMV antiviral: -28.0; HCV inhibitor: 24.4%; Pf growth 96h: -3.1%; Pf growth 48h: -16.5%

What do the screens show for `CC(C)CNC(=S)N1CCC(Cc2ccccc2)CC1`?
HCMV antiviral: 15.1; HCV inhibitor: -16.9%; Pf growth 96h: 14.7µM*; Pf growth 48h: inconclusive; Shiga inhibitor: 1.9; Cycloheximide cs: -1.0

Results for O=C(CC(=O)c1ccccn1)c1ccccc1 ?
HCMV antiviral: -12.9; HCV inhibitor: inconclusive
